Assay results reported in PubChem BioAssay (EPA / NIEHS).
Results filed as inconclusive are left out. Active and inactive are the calls of the source. How the source made its calls: active means hit-call score of the fitted dose curve at least 0.9, where 1 is the maximum; inconclusive means response in the unintended direction; inactive means score below 0.9.

Test: ATG_XTT_Cytotoxicity: Cytotoxicity Assessment in the Attagene TRANS-FACTORIAL HepG2 Assay (AID 2283584)
Outline: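 Cells: human HepG2, transiently transfected with MRTU reporter constructs. Exposure 24 h. Readout: XTT, cell number. Baseline/neg ctrl DMSO; loss-of-signal scored.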
In the case of `CC(C)CCCCCCCOC(=O)c1ccc(C(=O)OCCCCCCCC(C)C)c(C(=O)OCCCCCCCC(C)C)c1`, the outcome is reported as “inactive”. For `CC(C)=CCC[C@](C)(O)[C@@H]1CC=C(C)CC1`, the outcome was “inactive”. With `CN1Cc2c(N)cccc2C(c2ccccc2)C1` (stereo unspecified) the outcome was “inactive”. For `CCc1c(C)cc(N)c(CC)c1N`, the outcome was “inactive”. With `CCCC(=O)OCCC(C)CCC=C(C)C` (stereo unspecified) the outcome was “inactive”. With `O=S(=O)(O)c1cccc2c(S(=O)(=O)O)cccc12` the outcome was “inactive”. In the case of `OC1C(O)C(O)C(O)C(O)C1O` (stereo unspecified), the outcome is reported as “inactive”. For `Cc1c(Cl)c(=O)oc2cc(O)ccc12`, the outcome was “inactive”. For `O=C[C@H](O)[C@H](O)[C@H](O)CO`, the outcome was “inactive”. With `CCCC(C)C=O` (stereo unspecified) the outcome was “inactive”. With `Clc1cccc(Cl)n1` the outcome was “inactive”. For `CC(C)(CO)[N+](=O)[O-]`, the outcome was “inactive”. With `COc1cc(C(C)(C)C)c(O)c(C(C)(C)C)c1` the outcome was “inactive”. For `CC1COc2ccccc2N1C(=O)C(Cl)Cl` (stereo unspecified), the outcome was “inactive”. In the case of `Cc1cccc(C)c1[N+](=O)[O-]`, the outcome is reported as “inactive”. For `CSc1nnc(C(C)(C)C)c(=O)[nH]1`, the outcome was “inactive”. With `NCCCN1CCOCC1` the outcome was “inactive”. In the case of `Cc1ccc(C=O)cc1`, the outcome is reported as “inactive”. For `O=C(O)CCCCCCCCCCC(=O)O`, the outcome was “inactive”. In the case of `CCCCCCC#CC(=O)OC`, the outcome is reported as “inactive”. With `C=C(C)C(=O)OCc1ccccc1` the outcome was “inactive”. For `CCC/C=C/C=O`, the outcome was “inactive”. For `OCCOc1cccc(OCCO)c1`, the outcome was “inactive”. With `Nc1nc2ccc([N+](=O)[O-])cc2s1` the outcome was “inactive”. With `CC(=O)[O][Al][O]C(C)=O` the outcome was “inactive”. For `COc1cc(C)cc(O)c1`, the outcome was “inactive”. For `CC1(C)OC[C@@H]2O[C@@]3(C(=O)O)OC(C)(C)O[C@H]3[C@@H]2O1`, the outcome was “inactive”. For `O=[N+]([O-])c1ccc(Nc2ccc(Nc3ccccc3)c(S(=O)(=O)O)c2)c([N+](=O)[O-])c1`, the outcome was “inactive”. For `CC(c1cc2ccccc2s1)N(O)C(N)=O` (stereo unspecified), the outcome was “inactive”. For `O=S(=O)(O)NC1CCCCC1`, the outcome was “inactive”. In the case of `CC(C=O)Cc1ccc(C(C)C)cc1` (stereo unspecified), the outcome is reported as “inactive”. In the case of `C=O`, the outcome is reported as “inactive”. In the case of `CCCCN`, the outcome is reported as “inactive”. With `O=[N+]([O-])c1ccc(C=Cc2ccc([N+](=O)[O-])cc2S(=O)(=O)O)c(S(=O)(=O)O)c1` the outcome was “inactive”. With `CN(C)c1ccc(O)c2c1C[C@H]1C[C@H]3[C@H](N(C)C)C(=O)C(C(N)=O)=C(O)[C@@]3(O)C(=O)C1=C2O` the outcome was “inactive”. With `CCCCCCCCCCCCOCCO` the outcome was “inactive”.
